The values below come from PubChem BioAssay (EPA / NIEHS).

Results filed as inconclusive are left out. More than one record can exist for a structure, and the calls need not agree. Active and inactive are the calls of the source. How the source made its calls, unless noted: active means hit-call score of the fitted dose curve at least 0.9, where 1 is the maximum; inconclusive means response in the unintended direction; inactive means score below 0.9.

The nature of assay [1]: Tanguay_ZF_120hpf_SOMI_legacy: (Legacy) Oregon State University Tanguay Lab 120 Hour Post-fertilization zebrafish Assay for Somite Malformation (AID 2283647). The method, boiled down:
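Read-out: presence or absence of somite malformation in 120 hpf larvae, gain-of-signal relative to DMSO baseline. Embryos lacked chorion (pronase, 4 hpf) and were exposed statically from 6 hpf at 28C; dead larvae not scored.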

Assay [2] is described as follows: Tanguay_ZF_120hpf_PFIN_legacy: (Legacy) Oregon State University Tanguay Lab 120 Hour Post-fertilization zebrafish Assay for Pectoral Fin Malformation (AID 2283648).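 Further: each larva judged yes or no for fin defect by brightfield with dead larvae skipped.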 The method, boiled down: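 5D WT zebrafish; pronase dechorionation 4 hpf; 1 embryo/well at 6 hpf; static exposure to 120 hpf, 28C, sealed, foil-covered; final DMSO 0.64% v/v; 5 uM trimethyltin chloride positive control; fin defect scored yes/no.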

A short description of assay [3]: Tanguay_ZF_120hpf_CFIN_legacy: (Legacy) Oregon State University Tanguay Lab 120 Hour Post-fertilization zebrafish Assay for Caudal Fin Malformation (AID 2283649). In short, it runs like this:
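Binary presence or absence of caudal fin malformation at 120 hpf, read by brightfield microscopy, with DMSO as baseline. Larvae came from 5D wild-type embryos exposed statically from 6 hpf at 28C after pronase dechorionation.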

Assay [4] is described as follows: Tanguay_ZF_120hpf_SWIM_legacy: (Legacy) Oregon State University Tanguay Lab 120 Hour Post-fertilization zebrafish Assay for Swim Bladder Malformation (AID 2283654).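 Further: swim bladder malformation in each larva scored yes or no under brightfield.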 In short, it runs like this:
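Embryos lacking chorions were exposed individually and statically to test chemical from 6 to 120 hpf at 28C, with 0.64% DMSO as vehicle. At 120 hpf, swim bladder malformation was recorded as present or absent by brightfield microscopy.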

Assay [5] can be described thus: Tanguay_ZF_120hpf_TRUN_legacy: (Legacy) Oregon State University Tanguay Lab 120 Hour Post-fertilization zebrafish Assay for Truncated Body (AID 2283655). The method, boiled down:
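Truncated body is recorded as a binary endpoint at 120 hpf by brightfield imaging of wild-type 5D larvae. Exposure runs statically from 6 hpf at 28C with 0.64% DMSO; embryos dying earlier are not scored.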

A short description of assay [6]: Tanguay_ZF_120hpf_NC_legacy: (Legacy) Oregon State University Tanguay Lab 120 Hour Post-fertilization zebrafish Assay for Notochord and Tail Malformation (AID 2283656). The method, boiled down:
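Dechorionated 5D zebrafish, 1/well from 6 hpf; static exposure to 120 hpf, 28C, sealed, dark; final DMSO 0.64% v/v. NC scored binary (present/absent); dead embryos not scored. Fit vs DMSO baseline, gain direction.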

For assay [7], the system named is Thyroperoxidase (TPO), gene 54314. Put plainly: CCTE_Simmons_AUR_rTPO: CCTE's Amplex UltraRed Assay for Thyroperoxidase (TPO) Inhibition, Simmons Lab (AID 2283662).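 On AC50: potency for loss of signal meaning inhibition of peroxidase activity.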 In short, it runs like this: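 Rat thyroid microsomes (5 ug protein) were incubated with test compound (8 concentrations, 5 nM–87.5 uM final, 0.5% DMSO), 25 uM Amplex UltraRed and 300 uM H2O2 in 200 mM phosphate buffer for 30 min at 37C in the dark; fluorescence read at 544/590 nm.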

Assay [8] in a line: CCTE_Simmons_CellTiterGLO_HEK293T: Viability Assessment in CCTE's Assays for Thyroperoxidase (TPO) Inhibition, Simmons Lab (AID 2283665).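 On AC50: cells exposed to compound for 24 h before readout; actives reduce ATP signal below DMSO vehicle meaning cytotoxicity.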 In short, it runs like this:
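Cytotoxicity counter-screen: human HEK293T cells in low-serum (1% FBS) medium receive test chemical, 5 nM to 87.5 uM final, for 24 h; ATP is quantified by luciferase luminescence.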
In general terms: ATP-based viability assays read luminescence as a measure of living cells.

The nature of assay [9]: Tanguay_ZF_120hpf_TR_legacy: (Legacy) Oregon State University Tanguay Lab 120 Hour Post-fertilization zebrafish Assay for Touch Response (AID 2283667). In short, it runs like this: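 5D WT embryos; static exposure to 120 hpf, 28C, sealed/dark; DMSO 0.64% v/v final. TR scored present/absent; dead embryos excluded. Pos ctrl 5uM trimethyltin chloride.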
Assay [10] is described as follows: STM_H9_OrnithineISnorm_perc: Stemina devTOX quickPredict H9 human embryonic stem cell (hESC)-based Assay for Ornithine (ORN) Metabolite Biomarker, Normalized (AID 2283712; active means hit-call score of the fitted dose curve at least 0.9, where 1 is the maximum; inactive means score below 0.9;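 further: ornithine released into spent medium during last day measured by mass spectrometry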). In short, it runs like this:
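Cells: undifferentiated H9 hESC. Dosing: 72 h, media replaced every 24 h. Sample: final 24-h conditioned media, 40% acetonitrile. Read: UPLC-HRMS ornithine area vs 13C standard, % DMSO control.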

Assay [11] can be described thus: STM_H9_CystineISnorm_perc: Stemina devTOX quickPredict H9 human embryonic stem cell (hESC)-based Assay for Cystine (CYSS) Metabolite Biomarker, Normalized (AID 2283713; active means hit-call score of the fitted dose curve at least 0.9, where 1 is the maximum; inactive means score below 0.9). The method, boiled down: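 Secreted cystine was measured by UPLC-HRMS in H9 hESC medium after 72h compound exposure with 24-hourly replenishment. Values are standard-normalized areas relative to 0.1% DMSO.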

Assay [12] is described as follows: STM_H9_OrnCyssISnorm_ratio: Stemina devTOX quickPredict H9 human embryonic stem cell (hESC)-based Assay for Ornithine (ORN):Cystine (CYSS) Ratio (AID 2283714). The method, boiled down:
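Steps: H9 hESCs in pluripotent state dosed 72h, medium plus compound renewed every 24h; conditioned medium from the final 24h deproteinized in 40% acetonitrile; ORN and CYSS quantified by UPLC-HRMS with C13 spike-ins; ratio relative to vehicle.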

The nature of assay [13]: Tanguay_ZF_120hpf_CIRC_legacy: (Legacy) Oregon State University Tanguay Lab 120 Hour Post-fertilization zebrafish Assay for Circulatory Malformation (AID 2283651). The method, boiled down: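 Using wild-type Tropical 5D zebrafish, we exposed dechorionated embryos from 6 to 120 hpf in embryo medium with 0.64% DMSO. Circulatory defects were scored as present or absent; 5uM trimethyltin chloride served as positive control.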

Assay [14] can be described thus: CCTE_Padilla_ZF_144hpf_TERATOSCORE: (Legacy) CCTE's 144 Hour Post-fertilization zebrafish Assay Teratoscore, Padilla Lab (AID 2283679; active means hit-call score of the fitted dose curve at least 0.9, where 1 is the maximum; inactive means score below 0.9;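 on AC50: zebrafish embryos with chorions exposed by immersion from 6-8 hpf to 5 dpf with daily renewal; teratogenicity score from eye scoring of death hatching and malformations at 144 hpf; higher score means more developmental defects relative to DMSO baseline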). In short, it runs like this: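 Larvae scored by eye at 144 hpf for death, hatching and malformations after a day in clean Hanks'. Before that, daily-renewed exposure at 80 uM (0.4% DMSO, 26C) from roughly 6-8 hpf through 5 dpf, 4 embryos per chemical.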

A short description of assay [15]: Tanguay_ZF_120hpf_PIG_legacy: (Legacy) Oregon State University Tanguay Lab 120 Hour Post-fertilization zebrafish Assay for Pigmentation Malformation (AID 2283650). In short, it runs like this:
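Pronase dechorionation at 4 hpf; embryos plated at 6 hpf, one per well; static exposure, sealed and foil-covered, 28C, to 120 hpf; pigmentation read by brightfield, binary; DMSO 0.64% baseline, 5uM trimethyltin chloride positive control.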

Read-out in assay [16]: solute carrier (SLC22A6), SLC22A6 (gene 9356)
Kind of assay: LTEA_HepaRG_SLC22A6: Life Technologies and Expression Analysis (LTEA) Assay for solute carrier (SLC22A6) using HepaRG (AID 2283653; active means hit-call score of the fitted dose curve at least 0.9, where 1 is the maximum; inactive means score below 0.9). Conditions: mRNA level, 48 h; actives raise or lower the signal. In short, it runs like this:
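Read-out is SLC22A6 transcript level by qRT-PCR, normalised to three housekeeping genes and fitted for gain or loss relative to 0.5% DMSO vehicle. Human HepaRG cells received chemicals at up to 100 uM for 48 h.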

Read-out in assay [17]: solute carrier (SLC10A1), SLC10A1 (gene 6554)
Put plainly: LTEA_HepaRG_SLC10A1: Life Technologies and Expression Analysis (LTEA) Assay for solute carrier (SLC10A1) using HepaRG (AID 2283657; active means hit-call score of the fitted dose curve at least 0.9, where 1 is the maximum; inactive means score below 0.9). Conditions: mRNA level, 48 h; actives raise or lower the signal. In short, it runs like this: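 Transcript levels were measured by qRT-PCR after human HepaRG cells received test chemical for 48 hours, up to 100 uM in half-log dilutions. Values come from bidirectional concentration-response fitting relative to 0.5% DMSO vehicle.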

Read-out in assay [18]: matrix metalloproteinase-1 (MMP1), MMP1 (gene 4312)
Put plainly: LTEA_HepaRG_MMP1: Life Technologies and Expression Analysis (LTEA) Assay for matrix metalloproteinase-1 (MMP1) using HepaRG (AID 2283658; active means hit-call score of the fitted dose curve at least 0.9, where 1 is the maximum; inactive means score below 0.9). Conditions: mRNA level, 48 h; actives raise or lower the signal. In short, it runs like this: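 HepaRG, ~100,000 cells/well, 48 h pre-culture; serum-free induction medium; test chemical 8 conc (max 100 uM, half-log), duplicate, 48 h; 0.5% DMSO; qRT-PCR MMP1, housekeeping-normalized; gain/loss fit vs DMSO.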

Read-out in assay [19]: Cytochrome P450 (CYP24A1_1), CYP24A1 (gene 1591)
Put plainly: LTEA_HepaRG_CYP24A1_1: Life Technologies and Expression Analysis (LTEA) Assay for Cytochrome P450 (CYP24A1_1) using HepaRG (AID 2283671; active means hit-call score of the fitted dose curve at least 0.9, where 1 is the maximum; inactive means score below 0.9). Conditions: mRNA level, 48 h; actives raise or lower the signal. The method, boiled down:
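In this test, gene induction or suppression of CYP24A1 in human HepaRG liver cells is measured by qRT-PCR after 48 h chemical treatment (eight concentrations, maximum 100 uM). Values are fitted bidirectionally relative to DMSO.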

A word on the AC50: it is the midpoint of the concentration-response curve, whichever way the signal moves. For `COc1cc(C(=O)NC2CCN(C)CC2)ccc1Nc1ncc2c(n1)N(C1CCCC1)CC(F)(F)C(=O)N2C`, the call in [1], in assay [2], in assay [3] and in assay [4] was inactive. Also, the AC50 was 31 µM (active) in assay [5]; 33 µM (active) in assay [6]; 40.7 µM (active) in assay [7]; 15.3 µM (active) in [8]; 36.1 µM (active) in [9]; 39.3 nM (active) in assay [10]. The AC50 was 28.4 nM (active) in assay [11] and 31.1 nM (active) in assay [12].
With `Oc1ccccc1`, the call in assay [1], in assay [2], in assay [4], in [5], in assay [6] and in [7] was inactive. The molecule was called inactive in assay [8] and in assay [9]. In [7], the AC50 is 23.6 µM (active).
As to `COc1cccc([C@H](O)C2CCN(CCc3ccc(F)cc3)CC2)c1OC`, the call in assay [1], in assay [3], in assay [5], in [6], in assay [9] and in assay [10] was inactive. In addition, the AC50 in assay [11] is 6340 nM (active); in [12], 10000 nM (active).
Turning to `CCCCCc1ccc(N)cc1`, the molecule was classed as inactive in assay [2], in assay [3], in assay [13], in assay [4], in [5] and in [6]. The molecule was called inactive in assay [9]. Besides, the AC50 is 0.0637 µM (active) in assay [7], 26.7 µM (active) in assay [8] and 65.9 µM (active) in assay [14].
Regarding `O=C1CCC(C2CCCCC2)CC1`, the result in assay [2], in assay [3], in assay [15], in [13], in assay [4] and in [5] was inactive. Further, the result in assay [6], in [7] and in assay [9] was inactive. The concentration at half-maximal activity (AC50) in assay [8] was 43.8 µM (active).
Take `CCN(Cc1cccnc1)C(=O)c1cccc(Cl)c1[C@]1(C)C(=O)N(Cc2ccc(OC)cc2OC)c2ccc(Cl)cc21`: the molecule was called inactive in assay [1], in [2], in assay [3], in assay [4], in assay [5] and in [6]. Besides, in [9], the molecule was called inactive.
For the molecule `CCN(CC)C(=O)c1cc(S(=O)(=O)Cc2ccccc2)c(N2CCC(c3ccccc3)CC2)cc1N(CC)CCN(C)C`, the molecule was classed as inactive in [1], in assay [2], in assay [13], in assay [16], in assay [4] and in assay [5]. For the same molecule, the result in assay [6], in assay [17], in assay [18], in assay [9] and in assay [19] was inactive.
Take `CN(C)c1ccc(C(=C2C=CC(=[N+](C)C)C=C2)c2ccc(N(C)C)cc2)cc1`: the molecule was classed as inactive in [2], in [3], in assay [13], in [4], in assay [5] and in assay [9]. The AC50 in [7] was 15.9 µM (active); in [8], 0.955 µM (active); in [14], 0.477 µM (active); in assay [10], 592 nM (active); in [11] it was 817 nM (active); in assay [12], 723 nM (active).
With `CC1=CC(=O)/C(=C(/C)O)C(=O)O1`, the molecule was classed as inactive in [2], in assay [3], in assay [13], in assay [5], in [6] and in assay [14].
